Hit rate of the full screen: of about 360,000 compounds, about 750 (0.21%) were called active. Another 2% or so got no clear call; they are omitted. Calls follow the shape of the dose curve; as a rule, active = well fitted falling curve with a large enough effect; inconclusive = small, poorly fitted or top-dose-only effect; inactive = no such curve, though single readings can be large or run the other way. The entries come from a sample that favours actives as a whole. Entries that show only a call come without a potency.
Potency is read from the fitted curve at half-maximal effect.

A short description of this assay: qHTS Assay for Inhibitors of the HIV-1 protein Vpr. Also: nearly all actives have a fitted effect of over 50% in size. As to conditions: S. pombe RE007 Vpr strain, BacTiter-Glo ATP luminescence, 24 h; series mostly up to 92.2 µM. The text has this:
Human immunodeficiency virus type 1 (HIV-1), the causative agent of AIDS, contains a protein called viral protein R (Vpr) that plays an important role in the viral life cycle and the pathogenesis of HIV-1.
These Vpr specific activities include cytoplasmic-nuclear shuttling, induction of cell cycle G2 arrest and cell killing. The cytoplasmic-nuclear shuttling is believed to participate in nuclear transport of the proviral integration complex (PIC). The cell cycle G2 arrest induced by Vpr is thought to suppress human immune functions by preventing T cell clonal expansion and to provide an optimized cellular environment for maximal levels of viral replication. In addition, Vpr induces apoptosis, which may contribute to the depletion of CD4 T cells in HIV-infected patients. Since the Vpr-specific activities have been linked to such clinical manifestation of AIDS as activation of viral replication, suppression of host immune responses and depletion of CD4+ T-lymphocytes, identification of new molecular probes that can inhibit the Vpr activities could potentially provide a new approach to reduce Vpr-mediated detrimental effects in HIV-infected patients, and thus prolong patient's lives. Currently, there are no anti-Vpr drugs.
A fission yeast (Schizosaccharomyces pombe) model system for the Vpr studies has been developed which measures HIV-1 Vpr-induced cell death. This assay will be used for to screen the NIH Molecular Libraries Small Molecule Repository (MLSMR) identify small molecule HIV-1 Vpr inhibitors.
NIH Chemical Genomics Center [NCGC]
NIH Molecular Libraries Probe Centers Network [MLPCN]
Assay Submitter (PI): Richard Zhao, University of Maryland
The fission yeast RE007 strain was used, which carries a single integrated copy of HIV-1 vpr gene in the yeast chromosome. The starting culture was frozen stock 100ul of yeast RE007 in 150ml of *PMG+AL medium, Incubation in 30 degree plus 99% humidity for 18 hours. Next day dispensed 2.5ul of PMG+AL medium in each well to 1536 well white solid plate, then 23nL compound were delivered to each well using a pin tool. Check OD for overnight culture and add cell density at 0.01 for each well, incubation in 30 degree plus 99% humidity for 24 hours. After add 5 ul of *BacTiter/Glo detect reagent to each well at room temperature for 5 minutes then to red out results with Viewlux CCD camera.
With `O=C(NC1CCCC1)C(c1c(F)cccc1Cl)N(C(=O)c1csnn1)C1CC1` (stereo not given), the Potency result was “inactive”. Consider `CCCCn1c(N)c(N(CCC(C)C)C(=O)COC(=O)c2ccc(CC)cc2)c(=O)[nH]c1=O`, for which the Potency result was “inactive”. Next, `COc1ccccc1C(=O)NCc1nnc(SC(C)C(=O)Nc2nccs2)n1C` (stereo not given): “inactive”; `Cc1cc(NC(=O)CSc2nccn2-c2ccc([N+](=O)[O-])cc2)no1`: “inactive”.

`CCOC(=O)c1ccc(N2C(=O)CC(Sc3nc(O)c(CC)c(=O)[nH]3)C2=O)cc1` (stereo not given): the Potency entry was “inactive”. To `Cc1nn(C)c(C)c1S(=O)(=O)N1CCc2ccccc21` belongs “inactive”; to `COc1ccc(NC(=O)c2cccc(Cl)c2)c[n+]1[O-]`, “inactive”.

For `Cc1nonc1C(=O)N/N=C/c1ccc(O)cc1`, the Potency was 25.1 µM (active). Turning to `Cc1ccc(NC(=O)[C@H](Cc2ccccc2)NC(=O)C2CCNCC2)cc1`, the Potency result was “inactive”. On to `CC1(C)CC[C@]2(C(=O)O)CC[C@]3(C)C(=CCC4[C@@]5(C)CC[C@H](O)C(C)(C)C5[C@H](O)C[C@]43C)[C@@H]2C1` (stereo not given in full), for which the Potency entry was “inactive”. With `COc1cc(/C=N/O)cc(Br)c1OCc1cccc(Cl)c1`, the Potency was 10 µM (active).

As to `COCCCNC(=O)C1CCN(c2ccc(N3CCOCC3)nn2)CC1`, the Potency entry is “inactive”.

For the molecule `COP1(=O)C[C@@H](O)[C@@H](O)[C@@H](COCc2ccccc2)O1` (stereo not given in full), the Potency entry was “inactive”. To `COc1cccc(C(C(=O)NC2CCCC2)N(C(=O)c2ccco2)c2cccc(C(C)=O)c2)c1OC` (stereo not given) belongs “inactive”.

Take `COc1cccc(C(=O)N/N=C(\C)c2cccc(NC(=O)c3ccc(F)cc3)c2)c1OC`: the Potency result was “inactive”. To `CC(C)CC1(C(=O)NCc2ccccn2)C=CCN1C(=O)c1ccccc1` (stereo not given) belongs “inactive”. Next, `O=C(Nc1cccc2ccccc12)NC1CC1`: “inactive”; `Cc1ccc(OCCCCc2c(C)n[nH]c2C)cc1`: “inactive”; `O=C(NCC1CCCCC1)c1cc(S(=O)(=O)N2CCCCC2)ccc1N1CCOCC1`: “inactive”.

On to `Clc1ccc(-c2nc3ccccn3c2CN2CCSCC2)cc1`, for which the Potency entry is “inactive”.

In the case of `Cc1ccc(S(=O)(=O)N(c2cccc(C)c2)C2CCS(=O)(=O)C2)cc1` (stereo not given), the Potency result is “inactive”. Take `CC1=C(C(=O)Nc2ccccc2)S(=O)(=O)CCO1`: the Potency entry was “inactive”. On to `CCC1Nc2ncnc(N3CCN(c4ccccc4)CC3)c2N(Cc2ccc(Cl)cc2)C1=O` (stereo not given), for which the Potency result was “inactive”. To `NNc1cccc(C=Cc2ccccc2)cc1=O` belongs 28.2 µM (active); to `Cc1ccc2c(Cl)c(C(=O)Nc3nn[nH]n3)sc2c1`, “inactive”; to `O=C(Nc1ccc(S(=O)(=O)N2CCc3ccccc3C2)cc1)c1ccccc1`, “inactive”. To `NC(=O)Nc1ccccc1C(=O)NCCc1ccccc1` belongs “inactive”; to `O=C(c1ccc(Cl)c(S(=O)(=O)N2CCCCCC2)c1)N1CCN(c2ccc(O)cc2)CC1`, “inactive”; to `O=C(OCC(=O)N1CCN(c2ccccc2)CC1)c1ccc([N+](=O)[O-])s1`, 39.8 µM (active). Regarding `CCc1cccc(C)c1NS(=O)(=O)c1cc(Br)cnc1N`, the Potency entry is “inactive”.

`O=C(OCC(O)C(O)COC(=O)c1ccccc1)c1ccccc1` (stereo not given): the Potency entry was “inactive”.

As for `CCCNC(=O)c1ccccc1NC(=O)CSCc1ccc(OC)cc1`, the Potency entry was “inactive”. To `CCOc1ccc(C(=O)CCN2CCOCC2)cc1` belongs 39.8 µM (active); to `O=S(=O)(NCCS(=O)(=O)N1CCN(c2ccccc2)CC1)c1ccc(F)cc1`, “inactive”.

For `C=CCOc1ccc(/C=C/C(=O)OCC(=O)NC2CCCCCC2)cc1`, the Potency result was “inactive”. For `Cc1ccc(S(=O)Cc2ccc(C(=O)N3CCN(C4CCCCC4)CC3)o2)cc1` (stereo not given), the Potency result is “inactive”.

On to `CC[C@]1(C(=O)OC)[C@H]2C(=O)N(C)C(=O)[C@H]2[C@H]2CN(C)C(=NCc3ccccc3)N21`, for which the Potency result is “inactive”. Next, `CCSC1(SCC)N=C(N)C2(C#N)C(c3ccccc3)NC(C)=CC12C#N` (stereo not given): 4.47 µM (active); `O=C(CN1CCc2cc3c(cc2C1)OCCCO3)Nc1ccccc1`: “inactive”; `Cc1ccc2cc3cc(C(=O)N4CCCCCC4)oc3nc2c1`: “inactive”. Next, `Cc1nn(CC(=O)N2CCCCC2)c(=O)c2nn(-c3ccccc3)c(C)c12`: “inactive”; `O=C(Nc1cccc2ccccc12)c1[nH]c(-c2ccccc2)c2c1C(=O)N(C1CC1)C2=O`: “inactive”. Next, `C[C@H](CO)N1C[C@H](C)[C@@H](CN(C)Cc2ccc3c(c2)OCO3)OCc2cnnn2CCCC1=O`: “inactive”; `CCOc1ccc2[nH]c3nc(SCC(=O)NC4CCCC4)nnc3c2c1`: “inactive”.

Consider `CC(C)NC(=O)CSc1ccccc1C(=O)NCc1ccc2c(c1)OCO2`, for which the Potency entry was “inactive”. On to `CCSc1ccccc1C(=O)Nc1ccc2c(c1)OCO2`, for which the Potency was 28.2 µM (active).

Take `CN(C)S(=O)(=O)c1ccc2oc(SCC(=O)Nc3ccccc3F)nc2c1`: the Potency entry was “inactive”.

Take `CN(O)C(=S)c1ccccc1`: the Potency was 12.6 µM (active). For `CC1(C)Cc2c(sc(NC(=O)C(=O)N3CCOCC3)c2C#N)CO1`, the Potency entry was “inactive”. To `COC(=O)c1ccc(CNC(=O)c2ccc3oc(C(C)C)nc3c2)cc1` belongs “inactive”. To `O=C(CCN1CCc2ccccc2C(O)(c2ccccc2)C1)c1ccc2c(c1)OCCO2` (stereo not given) belongs 5.62 µM (active). Next, `O=C(O)c1ccc(N=NN2CCOCC2)cc1`: “inactive”; `S=C(Cc1ccc(Cl)cc1)N1CCOCC1`: “inactive”.

For `O=C(Cn1cc(C(F)(F)F)ccc1=O)Nc1ccc2c(c1)OCCO2`, the Potency result was “inactive”. Turning to `CCN(C(=O)COC(=O)/C=C/c1nc2ccccc2s1)C1CCS(=O)(=O)C1` (stereo not given), the Potency result was “inactive”.

The values above are taken from PubChem BioAssay AID651644 (National Center for Advancing Translational Sciences (NCATS), 2012).
